# In all, about 16,000 compounds went through this assay and about 2,600 (16%) were called active. Inconclusive results (about 20%) are left out. Not all results are given here. Unmarked numbers belong to inactive results. Calls follow the shape of the dose curve; as a rule, active = well fitted curve in the direction sought with a large enough effect; inconclusive = small, poorly fitted or top-dose-only effect, or effect the other way; inactive = no such curve, though single readings can be large or run the other way. Numbered stars: 1 amine (or outer) side, 2 acyl side, 3 side chain; on linkers, the order of the positions; unused ones are H or OH. Bridge positions count the residues as written; N and C are the ends. Square brackets hold non-standard residues; d marks the D form. Peptide text beside a SMILES is read from it. I, II: the chains in the order shown. Actinocin(9to1) = Cc1c2oc3c(C)ccc(C(=O)[*:1])c3nc-2c(C(=O)[*:2])c(N)c1=O; aThr = C[C@H](O)[C@H](N)C(=O)O; NMeV = CN[C@H](C(=O)O)C(C)C; Sar = CNCC(=O)O
# Molecular target: Cytochrome P450 2D6 (Homo sapiens) (UniProt P10635)
# Sequence (P10635 whole entry, looked up): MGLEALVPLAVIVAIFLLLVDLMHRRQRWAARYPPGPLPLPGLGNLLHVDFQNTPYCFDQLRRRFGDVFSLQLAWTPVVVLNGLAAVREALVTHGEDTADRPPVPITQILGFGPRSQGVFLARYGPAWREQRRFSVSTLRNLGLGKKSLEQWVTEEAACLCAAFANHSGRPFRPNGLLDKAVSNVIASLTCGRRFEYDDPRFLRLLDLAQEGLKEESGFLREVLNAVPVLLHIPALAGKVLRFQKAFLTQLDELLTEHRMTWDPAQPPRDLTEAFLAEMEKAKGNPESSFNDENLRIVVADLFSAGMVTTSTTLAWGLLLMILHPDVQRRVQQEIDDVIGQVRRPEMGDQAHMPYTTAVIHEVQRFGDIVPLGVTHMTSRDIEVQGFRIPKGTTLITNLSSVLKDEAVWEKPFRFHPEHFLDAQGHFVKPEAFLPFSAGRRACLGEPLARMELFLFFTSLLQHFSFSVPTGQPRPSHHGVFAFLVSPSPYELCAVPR
# Experiment: Cytochrome panel assay with activity outcomes
# Details: recombinant CYP, pro-luciferin dealkylation, luminescence, p450-cyp2d6; series mostly up to 57.1 µM; activity, negative = inhibition: at the top concentration
# % is scaled to controls: 0 for no effect and ±100 for the full control effect.
Structure (SMILES),AC50,"activity, negative = inhibition"
Cc1ccc(S(=O)(=O)Oc2cc(N)c3c(n2)CCC3)cc1,–,-20.4% [at 11.4 µM]
O=C(NCCCn1ccnc1)c1ccc(Br)c(S(=O)(=O)N2CCOCC2)c1,0.316 µM (active),–
COC(=O)c1cc(Br)c(=O)n(CCc2ccc(O)cc2)c1,–,10.4%
CCCC[C@@H]1C[C@H]1C(NC(=O)c1cccs1)c1ccc(Cl)cc1 (stereo partly specified),–,3.97%
CCOC(=O)c1c(C)nc2sc3c(=O)n(-c4ccc(OC)cc4)nnc3c2c1-c1ccc(OC)cc1,–,-1.38%
COc1ccc2[nH]c(=O)c(CN(CCO)C(=O)c3cccs3)cc2c1,–,5.47%
COc1cc(C2NC(=O)NC(O)(C(F)(F)F)C2C(=O)c2ccc(Cl)cc2)ccc1O (stereo unspecified),–,3.72%
COc1cc(C)ccc1OCCOc1cc(C)ccc1Cl,–,-13.3%
COc1cc(N)c(Cl)cc1C(=O)CCC1CCN(CCNS(C)(=O)=O)CC1,12.6 µM (active),–
CCCn1nnnc1-c1cc(Cl)cc(Cl)c1,–,-16.5%
CN(C)c1ccc(C(c2ccc(N(C)C)cc2)c2ccc([N+](=O)[O-])cc2)cc1,–,14% [at 11.4 µM]
CC(=O)C1=C(O)C=C(c2ccco2)CC1c1ccco1 (stereo unspecified),–,-12.8%
N#CCSc1ncnc2c1cnn2CCO,–,-1.07%
CN1CCN(c2ncncc2-c2ccc(C(=O)N(C)C)cc2)CC1,0.251 µM (active),–
CC(C)=CCNc1ncnc2nc[nH]c12,–,10.2% [at 11.4 µM]
NC1CCN(c2cccc(Cl)n2)CC1,10 µM (active),–
Cc1noc(C)c1-c1nccc(N2CCOCC2)n1,–,7.41%
Cn1cccc1C(=O)N1CCC2(CCN(C(=O)Nc3ccccc3)CC2)CC1,–,4.24%
CCN1CCN(S(=O)(=O)c2ccc(Cl)c(C(=O)Nc3nnc(CC(C)C)s3)c2)CC1,–,-26.9%
CCc1ccc(-c2ccc(C(=O)C(F)(F)F)[nH]2)cc1,–,7.66%
CC1(C)O[C@H]2[C@@H](c3[nH]nc4c(=O)[nH]c(=O)[nH]c34)OC[C@H]2O1,–,17% [at 11.4 µM]
"Cc1c2oc3c(C)ccc(C(=O)N[C@@H]4C(=O)N[C@@H](C(C)C)C(=O)N5CCC[C@@H]5C(=O)N(C)CC(=O)N(C)[C@@H](C(C)C)C(=O)O[C@H]4C)c3nc-2c(C(=O)N[C@@H]2C(=O)N[C@@H](C(C)C)C(=O)N3CCC[C@@H]3C(=O)N(C)CC(=O)N(C)[C@@H](C(C)C)C(=O)O[C@H]2C)c(N)c1=O (I: [aThr]V[dP][Sar][NMeV] / II: [aThr]V[dP][Sar][NMeV]; ester I:1-I:C, II:1-II:C; linker I:N-II:N via Actinocin(9to1))",–,2.32%
CCCc1c(O)c2ccccc2n(-c2ccccc2)c1=O,–,1.37%
COC(=O)[C@H](Cc1ccccc1)NC(=O)N1CCN(Cc2ccccc2)CC1,11.2 µM (active),–
Fc1ccc(Nc2nc(-c3ccoc3)nc3ccccc23)cc1,–,-18.4%
Cc1noc2ncnc(Oc3ccc4ccccc4c3)c12,–,-14.9%

Structure (SMILES),AC50,"activity, negative = inhibition"
COc1ccc(C(=O)Oc2cc(/C=N/NS(=O)(=O)c3ccc(C)cc3)ccc2OC)cc1,–,1.92%
CC(NC(=O)c1ccc(N2CCCC2=O)cc1)c1ccccc1 (stereo unspecified),7.94 µM (active),–
CCCCCCC1CC(C)(/C(C)=N/NC(N)=O)OC1=O (stereo unspecified),–,-0.404%
COc1cc2c(C(=O)NCc3ccc(C)o3)cn(CC(C)C)c(=O)c2cc1OC,–,-14.4%
Cc1ccc(-c2c(C#N)c(N)n(-c3ccccc3)c(=O)c2C#N)cc1,–,0.672%
O=C(Oc1ccccc1)N1CCC2(CC1)CN(c1ccncc1)C2,–,5.3%
CN(C)c1ccnc(Oc2ccc(Cl)cc2)c1C#N,5.01 µM (active),–
c1nc(NCCc2cnc[nH]2)c2[nH]cnc2n1,–,-17.7% [at 11.4 µM]
CN1CCCN(C2C3CC4CC(C3)CC2C4)CC1 (stereo unspecified),–,-16.1%
CN(CC(=O)O)Cc1c(O)c(Cl)cc(Cl)c1Cl,–,8.14% [at 11.4 µM]
NN(CC(=O)O)CC(=O)O,–,-0.968% [at 11.4 µM]
COCCn1c(=O)c(-c2cc(F)cc(F)c2)nc2cnc(N3CCN(C)CC3)nc21,–,-3.39%
Nc1ccc(S(=O)(=O)Nc2ncccn2)cc1,–,-3.37% [at 25.6 µM]
COc1ccc(N(CC(=O)O)N=O)cc1,–,8.99% [at 11.4 µM]
N#Cc1c(-c2ccccc2)cc(C2CC2)nc1SCC(=O)c1cccs1,–,30.5%
CCOC(=O)c1c(NC(=S)Nc2ccccc2)sc2c1CCN(CCc1ccccc1)C2,0.0708 µM (active),–
C[C@@H]1CCC[C@H](C)N1,–,0.216% [at 25.6 µM]
CCOC(=O)c1cc2c(C(F)(F)F)cc(-c3ccccc3)nc2o1,–,-0.763%
CC(=O)Nc1cc(C(F)(F)F)ccc1Oc1cccc(Br)c1,10 µM (active),–
COc1ccccc1NC(=O)CCN1C(=O)C2CC=C(Cl)CC2C1=O (stereo unspecified),–,21.9%
O=C(Nc1ccc2ccccc2c1)[C@@H]1C[C@H]1[C@@H](NP(=O)(c1ccccc1)c1ccccc1)c1ccccc1,–,-10.1%
O=C(CSc1ncnc2nc[nH]c12)c1ccccc1,–,-6.92% [at 11.4 µM]
COc1c(F)c(F)c(C(=O)O)c(Nc2ccc(C)cc2)c1F,–,-9.49%
CCN(CC)CCCCCCCCOC(=O)c1cc(OC)c(OC)c(OC)c1,31.6 µM (active),–
Cc1nn(C(=O)c2ccco2)c(C)c1Sc1ccc(Br)cc1,–,-13.8%

# Reference: PubChem BioAssay AID1851 (National Center for Advancing Translational Sciences (NCATS), 2009)
